# Most compounds without a hit are left out; they make up all but 7.5% or so of the library.
# NPC1 prom act – NPC1 promoter activation; Huh7 NPC1 promoter luciferase reporter, 24 h; Potency, µM (titrated, usually from 9.22 µM), without a hit: at the top dose activation, most hits filed as activators; 320,000 tested, 2.4% active; AID 485313; further: % of control where 0% means no effect; nearly all actives have a fitted effect of over 60% in size
#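 Stably transfected Huh7 (NPC1 promoter→luciferase), 1500 cells/well in Opti-MEM + 10% FBS, 2 h settle, then compound 24 h at 37 °C. Luminescence after 10 min with Amplite reagent.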
# ELG1 genotox – inducers of genotoxicity in HEK293T ELG1-luciferase cells; Potency, µM (doses to about 46 µM), without a hit: top-dose activity change, positive = activation, most hits filed as activators; AID 504466; HEK293T ELG1-luciferase reporter, luminescence, 16 h; 330,000 tested, 1.3% active; further: % of control where 0% means no effect; nearly all actives have a fitted effect of over 60% in size
#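 Step 1: seed 2,000 HEK293T ELG1-luciferase cells per well. Step 2: add compound or DMSO, incubate 16 hr at 37 °C. Step 3: ONE-Glo, 30 min at room temperature, read luminescence.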
# SMN2 splice up – SMN2 splice variant enhancement; Potency, µM (highest dose often 46.1 µM), for the others: at the highest dose activity change, positive = activation, usual class: activators; HEK293 SMN2-luciferase splicing reporter, luminescence, 30-36 h; 210,000 tested, 2.8% active; further: % of control where 0% means no effect; nearly all actives have a fitted effect of over 55% in size
#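 HEK293 cells carry an SMN2 […]–luciferase reporter in which exon 7 inclusion puts luciferase in frame. Cells were plated 10-12 h before compound addition, then incubated 30-36 h at 37C. ONE-Glo luminescence was read; sodium butyrate at 4.5 mM final served as control.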
# Rab9 promoter act – activates the Rab9 promoter | 320,000 tested, 2.8% active | AID 485297 | Potency, µM (top dose mostly 9.22 µM), without a hit: at the top dose activation, negative = inhibition, hits mostly activators | Huh7 Rab9 promoter-luciferase reporter, luminescence, 24 h; further: % of control where 0% means no effect; nearly all actives have a fitted effect of over 60% in size
#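 Promoter activation is measured as luciferase luminescence in Huh7 cells stably transfected with a Rab9 promoter–luciferase construct, following 24 h compound exposure at 37 °C and 10 min reagent incubation at ambient temperature.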
# FLuc counter – inhibits or activates purified firefly luciferase, miR-21 counter-screen; purified FLuc, Km substrates, luminescence inhibition; 360,000 tested, 6.9% active; Potency, µM (series often up to 57.5 µM), inactives show top-dose activity change, negative = inhibition, usual class: inhibitors;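 further: plate controls were vehicle for no effect and reference inhibitor for full effect; nearly all actives have a fitted effect of over 55% in size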
# Target sequence (P08659 whole entry, looked up): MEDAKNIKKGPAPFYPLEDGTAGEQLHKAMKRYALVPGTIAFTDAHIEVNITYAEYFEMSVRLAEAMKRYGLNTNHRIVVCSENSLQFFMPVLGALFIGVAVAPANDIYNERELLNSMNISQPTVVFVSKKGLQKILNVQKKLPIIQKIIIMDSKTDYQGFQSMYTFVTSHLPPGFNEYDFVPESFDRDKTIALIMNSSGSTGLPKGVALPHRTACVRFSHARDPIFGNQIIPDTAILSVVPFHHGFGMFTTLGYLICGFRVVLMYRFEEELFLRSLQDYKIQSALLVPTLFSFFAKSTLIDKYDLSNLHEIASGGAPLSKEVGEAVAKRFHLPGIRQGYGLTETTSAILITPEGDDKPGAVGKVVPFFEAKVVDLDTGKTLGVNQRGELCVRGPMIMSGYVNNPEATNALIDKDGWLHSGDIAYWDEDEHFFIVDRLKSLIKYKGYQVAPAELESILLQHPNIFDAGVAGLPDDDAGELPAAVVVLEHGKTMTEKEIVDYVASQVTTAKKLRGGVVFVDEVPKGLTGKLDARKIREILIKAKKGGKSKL
#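 Purified P. pyralis luciferase (10nM final) with 10uM D-luciferin and 10uM ATP (Km levels) in 50mM Tris acetate pH 7.5, 10mM Mg acetate, 0.01% Tween-20, 0.05% BSA; qHTS 6-point titration, ~60 µM downward; luminescence read.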
# KinaseGlo FLuc – Kinase-Glo luciferase inhibition (counter-screen) | Kinase-Glo luciferase, ATP luminescence, 8 min | Potency, µM (highest dose often 38.3 µM), for inactives: at the highest dose activity change, negative = inhibition, usual class: inhibitors | 200,000 tested, 0.28% active; further: on the % scale 0 is the no-effect control and ±100 the full control effect; nearly all actives have a fitted effect of over 60% in size
#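 Substrate mix (final 50 mM imidazole pH 7.2, 50 mM KCl, 7 mM MgCl2, 10 uM ATP, 0.01% Tween 20, 0.05% BSA) plus pin-tool compound, then Kinase-Glo detection mix; 8 min ambient, luminescence read.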
# Numbers without * were called inactive; ? = inconclusive; nt = not tested or not shown; [ ] = dose if it differs, or a comment. The call rests on the fitted dose curve; in most records, active means well fitted curve in the direction sought with a large enough effect; inconclusive means small, poorly fitted or top-dose-only effect, or another doubt; inactive means no such curve, though single readings can be large; an effect the other way counts as inactive or inconclusive. Potency means the concentration at half of the fitted maximal effect.
SMILES,NPC1 prom act,ELG1 genotox,SMN2 splice up,Rab9 promoter act,FLuc counter,KinaseGlo FLuc
CC(C)n1cc(NC(=O)COc2ccccc2Cl)cn1,-4%,3%,nt,5%,-4%,nt
C/C(=N/NC(=O)c1cccc(N2CCCC2=O)c1)c1ccncc1,?,?,nt,3.2µM*,15µM*,-5%
CC1CCN(C(=O)c2cc(-c3ccc(Cl)c(Cl)c3)on2)CC1,11%,15%,?,24%,?,2%
O=c1cnc2cnc(Oc3ccccc3)nc2n1CCc1ccccc1,nt,nt,-3%,nt,nt,0%
CCn1cc(C(=O)N2CCN(c3ccccc3)CC2)c(=O)c2cc(S(=O)(=O)N3CCC(C)CC3)ccc21,nt,nt,3%,nt,-13%,nt
CCOc1ccccc1NC(=O)Nc1ccc2c(c1)CCC2,?,?,nt,?,6.7µM*,nt
C(=C\c1nnc(-c2cccs2)o1)/c1ccccc1,2.5µM*,?,?,2.5µM*,5.4µM*,-6%
O=C(O)c1ccc(N/N=C/c2ccc(-c3ccccc3)cc2)cc1,?,?,4µM*,0.32µM*,0.48µM*,-2%
CCc1ccc(Nc2nnc(SCC(=O)Nc3cccc(S(=O)(=O)NC4=NCCCCC4)c3)s2)cc1,?,-10%,13µM*,?,0.48µM*,-10%
CSc1cccc(NC(=O)C(c2ccccc2)N2Cc3ccccc3C2=O)c1 (stereo not drawn),nt,nt,nt,nt,-11%,nt
N#CCCN1CCN(C(=S)c2ccc(-c3ccc(Cl)c(Cl)c3)o2)CC1,13%,?,9%,26%,15µM*,-4%
O=C(COc1ccc(Cc2ccccc2)cc1)c1ccc(F)cc1,27%,9%,3%,24%,8.5µM*,0%
O=C(c1ccc2c(=O)n(Cc3ccc(Cl)cc3)c(=S)[nH]c2c1)N1CCOCC1,-8%,3%,nt,-4%,?,nt
S=c1[nH]nc(-c2ccccc2)n1/N=C/c1ccc(-c2ccccc2Cl)o1,-5%,-8%,?,-3%,-6%,1%
CCOc1ccc(CC(=O)NCCc2sc3nc(-c4ccc(F)cc4)nn3c2C)cc1,nt,nt,nt,nt,-10%,nt
O=C(O)Cn1c(SCc2ccccc2)nc2ccccc21,-1%,7%,-3%,4%,?,1%
CC1=NN(c2ccc(C)cc2)C(=O)/C1=C/c1ccc(-c2cc([N+](=O)[O-])ccc2O)o1,0%,-7%,nt,-4%,12µM*,nt
CCOc1ccccc1NC(=O)Nc1cc2c(cc1N1CCCCC1)n(CC)c(=O)n2CC,nt,nt,nt,nt,-2%,nt
Cc1ccc(N=C2NC(=O)/C(=C/c3cccn3C)S2)cc1,?,23µM*,nt,?,3.4µM*,nt
Cc1cccc(/C=C(\C#N)c2nc3ccccc3c(=O)[nH]2)c1,nt,nt,-1%,nt,1%,nt
Cc1ccc(-c2nn(-c3ccccc3)cc2C=O)o1,9%,?,10µM*,?,3µM*,-2%
O=C(COC(=O)CNS(=O)(=O)c1ccc(F)c(F)c1F)NCCc1ccccc1,?,?,nt,?,5.4µM*,nt
O=C(/C=C/c1ccccc1)Nc1scc(-c2ccccc2)c1C(=O)O,2.5µM*,12%,11µM*,1.6µM*,3µM*,-11%
COCC(=O)Nc1c(C(=O)Nc2ccc(C)cc2)oc2ccccc12,nt,nt,7.9µM*,nt,-8%,nt
COc1c(/C=N/NC(=O)c2ccccc2O)c(CCN(C)C(C)=O)cc2c1OCO2,-1%,1%,53%,6%,19µM*,-4%
SMILES,NPC1 prom act,ELG1 genotox,SMN2 splice up,Rab9 promoter act,FLuc counter,KinaseGlo FLuc
Cc1cccc(-c2cc(C(=O)Nc3ccncc3)c3ccccc3n2)c1,13%,-7%,nt,2%,24µM*,nt
COc1cccc(/C=N/NC(=O)c2cccc(N3CCCC3=O)c2)c1,?,4.1µM*,nt,?,9.5µM*,nt
COCC1=C2c3ccccc3[C@@H]3CNC(=O)C3(C(=O)OC)C[C@@H]2n2c(=O)n(-c3ccccc3)c(=O)n2C1 (stereo partly drawn),nt,nt,30%,nt,nt,-2%
CCOC(=O)N1CCN(C(=O)c2cc(COc3cccc(C(F)(F)F)c3)on2)CC1,3.2µM*,?,nt,2.8µM*,15µM*,nt
COc1cc(NC(=O)c2ccc(C)cc2)c(OC)cc1NC(=O)CN1CCOCC1,21%,-7%,1%,-7%,19µM*,2%
O=C(CSc1nnc(COc2ccccc2Cl)o1)Nc1ccccc1,-2%,1%,nt,-4%,?,nt
COc1ccc(OCc2csc(N)n2)cc1,?,?,13µM*,2.8µM*,?,-9%
COC(=O)C1CCN(Cc2cn(Cc3ccccc3)nc2-c2cc3ccccc3o2)CC1,0%,-7%,nt,0%,0%,6%
CC(=O)c1cccc(OC(=O)c2ccc3c(=O)n4c(nc3c2)CCC4)c1,2%,-2%,nt,0%,-18%,nt
Cc1ccccc1C(=O)Nc1cccc(NC(=O)c2ccc(-c3ccc(Br)cc3)o2)c1,-3%,0%,24%,-1%,4.8µM*,-3%
COc1ccccc1C(=O)COC(=O)CNS(=O)(=O)c1ccc(C)cc1,-8%,-2%,18%,2%,-5%,0%
CC1CCN(C(=O)CSc2nnc(-c3cccs3)o2)CC1,13%,20%,nt,21%,-14%,nt
COc1cccc(NC(=O)c2cnc(SCC(=O)N3CCCc4ccccc43)n(C)c2=O)c1,nt,nt,nt,nt,-14%,nt
O=S1(=O)C=C(Sc2nnc(-c3ccccc3)o2)c2ccccc21,-26%,-7%,-57%,-41%,30µM*,-1%
O=C(CSc1nnc(NC(=O)Nc2ccccc2)s1)Nc1cccc(F)c1,nt,nt,nt,nt,1.5µM*,nt
COc1ccccc1-n1cc(-c2ccccc2)[nH]c1=S,-4%,0%,nt,2%,0%,nt
CCOc1ccccc1NC(=O)Nc1ccc(OC)nc1,9%,0%,nt,-1%,?,nt
Cc1ccc(C2=Nc3ccccc3N(CC(=O)Nc3ccccc3C)C(=O)C2)cc1C,nt,nt,nt,nt,11µM*,nt
Cc1nc(NC(C)C)c2cnn(CCc3ccccc3)c2n1,24%,15µM*,4%,?,?,1%
COc1ccc(C(=O)NNC(=O)C(=O)Nc2cccc3ccccc23)cc1,-1%,4%,nt,10%,-8%,nt
CCc1nccn1CCC(=O)NC1CC(C)(C)Cc2c1cnn2-c1cccc(F)c1 (stereo not drawn),-4%,-4%,nt,5%,0%,nt
Nn1c(SCc2ccccc2)nnc1-c1ccco1,0%,?,27%,-5%,-13%,-2%
O=C(COCC(=O)NCc1ccccc1)NCc1ccccc1,11%,-1%,-6%,-3%,-2%,1%
COc1cc(SC)ccc1C(=O)Nc1ncc(Cl)cc1Cl,4µM*,?,13µM*,1.6µM*,2.4µM*,-1%
